Data taken from PubChem BioAssay (NCATS).
Inconclusive results are not listed. The source made the active and inactive calls. Unless noted, the call rests on the fitted dose curve.

target: Tumor susceptibility gene 101 protein (Homo sapiens) (UniProt Q99816); assay: qHTS Validation Assay for Iinhibitors of HIV-1 Budding by Blocking the Interaction of PTAP/TSG101 (AID 485342); conditions: TSG101-PTAP binding, fluorescence polarization, 4-point titration; series mostly up to 115 µM
Procedure, shortened: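 Fluorescence polarization of 50 nM FITC-PTAP peptide bound to 10 uM Tsg101 binding domain was read after 20 min room-temperature incubation with compounds, in 10 mM HEPES pH 7.5, 0.15 M NaCl, 0.01% Tween 20.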

Sequence of Tumor susceptibility gene 101 protein (Homo sapiens) (Q99816 whole entry, looked up, the tested form may be a part): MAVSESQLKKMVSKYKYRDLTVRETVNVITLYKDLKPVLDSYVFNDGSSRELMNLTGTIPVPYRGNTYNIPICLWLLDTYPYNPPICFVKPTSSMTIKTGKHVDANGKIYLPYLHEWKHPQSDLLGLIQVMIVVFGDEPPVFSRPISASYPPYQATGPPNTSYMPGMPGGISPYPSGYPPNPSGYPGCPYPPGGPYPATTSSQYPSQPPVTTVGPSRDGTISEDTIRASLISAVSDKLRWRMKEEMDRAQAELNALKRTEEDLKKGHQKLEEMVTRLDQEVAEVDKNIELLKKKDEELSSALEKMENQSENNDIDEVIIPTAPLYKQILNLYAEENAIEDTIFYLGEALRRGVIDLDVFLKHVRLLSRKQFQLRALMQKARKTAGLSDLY

Which outcome does the source give for CC(=O)N[C@@H](CS)C(=O)O here?
Its outcome is “inactive”.

Which outcome does the source give for COC(=O)[C@@H]1[C@H]2C[C@H]3c4[nH]c5ccccc5c4CCN3C[C@@H]2CC[C@@H]1O here?
The outcome was “inactive”.

Which outcome does the source give for CCCNC(=O)NS(=O)(=O)c1ccc(Cl)cc1 here?
The outcome was “inactive”.

With CC(=O)c1ccc(S(=O)(=O)NC(=O)NC2CCCCC2)cc1 as the compound, how does the outcome read?
Its outcome is “inactive”.

For Clc1ccc(Cn2c(CN3CCCC3)nc3ccccc32)cc1, which outcome is on record?
Its outcome is “inactive”.

For O=C(O)CCc1nc(-c2ccccc2)c(-c2ccccc2)o1, which outcome is on record?
Its outcome is “inactive”.

With CC(C)NCC(O)COc1cccc2[nH]ccc12 (stereo unspecified) as the compound, how does the outcome read?
The outcome was “inactive”.

Which outcome does the source give for O=C1NCC2(CCN(CCc3ccccc3)CC2)O1 here?
The outcome was “inactive”.

With CC(=O)CCCCn1c(=O)c2c(ncn2C)n(C)c1=O as the compound, how does the outcome read?
The outcome was “inactive”.

Which outcome does the source give for CN(C)CCC(c1ccccc1)c1ccccn1 (stereo unspecified) here?
Its outcome is “inactive”.

Which outcome does the source give for CC(C)OC(=O)C(C)(C)Oc1ccc(C(=O)c2ccc(Cl)cc2)cc1 here?
The outcome was “inactive”.

For O=c1c(-c2ccc(O)cc2)coc2cc(O)ccc12, which outcome is on record?
The outcome was “inactive”.

For CCN(CC)C(=O)c1ccc(O)c(OC)c1, which outcome is on record?
The outcome was “inactive”.

Which outcome does the source give for CCN1CCC[C@H]1CNC(=O)c1cc(S(N)(=O)=O)ccc1OC here?
The outcome was “inactive”.

With NC(N)=Nc1nc(CSCC/C(N)=N/S(N)(=O)=O)cs1 as the compound, how does the outcome read?
Its outcome is “inactive”.

Which outcome does the source give for Cc1cccc(C)c1OCC(C)N (stereo unspecified) here?
The outcome was “inactive”.

Which outcome does the source give for O=C1NC(=O)C(c2ccccc2)(c2ccccc2)N1 here?
The outcome was “inactive”.

For C[N+](C)(C)CCCCCC[N+](C)(C)C, which outcome is on record?
The outcome was “inactive”.

Which outcome does the source give for CCN(CC)CCOC(=O)c1ccc(N)cc1 here?
Its outcome is “inactive”.

For NCCS, which outcome is on record?
The outcome was “inactive”.

For COc1ccccc1N1CCN(CCCNc2cc(=O)n(C)c(=O)n2C)CC1, which outcome is on record?
The outcome was “inactive”.

With CCCCC1C(=O)N(c2ccccc2)N(c2ccccc2)C1=O as the compound, how does the outcome read?
The outcome was “inactive”.

system: not listed separately; assay: qHTS Validation Assay to Find Inhibitors of Chronic Active B-Cell Receptor Signaling (AID 485345; active means well fitted curve in the direction sought with a large enough effect in the main read-out, with a control signal flat, not every such curve was filed as active); conditions: ABC-DLBCL cells, chronic BCR signaling reporter, CBG luciferase; series mostly up to 46.1 µM
Procedure, shortened: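 TMD8 ABC-DLBCL cells with dox-inducible green luciferase–IκBα fusion and red native luciferase; compounds 46 uM–3 nM, 4 h at 37C with doxycycline in 0.5% FBS IMDM. Green/red ratio normalized to basal and 10 uM MG-132.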

With CC(=O)N[C@@H](CS)C(=O)O as the compound, how does the outcome read?
The outcome was “inactive”.

With CCCNC(=O)NS(=O)(=O)c1ccc(Cl)cc1 as the compound, how does the outcome read?
The outcome was “inactive”.

With CC(=O)c1ccc(S(=O)(=O)NC(=O)NC2CCCCC2)cc1 as the compound, how does the outcome read?
Its outcome is “inactive”.

With Clc1ccc(Cn2c(CN3CCCC3)nc3ccccc32)cc1 as the compound, how does the outcome read?
The outcome was “inactive”.

Which outcome does the source give for O=C(O)CCc1nc(-c2ccccc2)c(-c2ccccc2)o1 here?
The outcome was “inactive”.

For CC(C)NCC(O)COc1cccc2[nH]ccc12 (stereo unspecified), which outcome is on record?
The outcome was “inactive”.

Which outcome does the source give for O=C1NCC2(CCN(CCc3ccccc3)CC2)O1 here?
Its outcome is “inactive”.

With CC(=O)CCCCn1c(=O)c2c(ncn2C)n(C)c1=O as the compound, how does the outcome read?
Its outcome is “inactive”.

With CN(C)CCC(c1ccccc1)c1ccccn1 (stereo unspecified) as the compound, how does the outcome read?
Its outcome is “inactive”.

Which outcome does the source give for CCN(CC)C(=O)c1ccc(O)c(OC)c1 here?
The outcome was “inactive”.

For CCN1CCC[C@H]1CNC(=O)c1cc(S(N)(=O)=O)ccc1OC, which outcome is on record?
The outcome was “inactive”.

With NC(N)=Nc1nc(CSCC/C(N)=N/S(N)(=O)=O)cs1 as the compound, how does the outcome read?
The outcome was “inactive”.

For Cc1cccc(C)c1OCC(C)N (stereo unspecified), which outcome is on record?
Its outcome is “inactive”.

Which outcome does the source give for O=C1NC(=O)C(c2ccccc2)(c2ccccc2)N1 here?
The outcome was “inactive”.

Which outcome does the source give for C[N+](C)(C)CCCCCC[N+](C)(C)C here?
Its outcome is “inactive”.

With CCN(CC)CCOC(=O)c1ccc(N)cc1 as the compound, how does the outcome read?
The outcome was “inactive”.

Which outcome does the source give for NCCS here?
The outcome was “inactive”.

For COc1ccccc1N1CCN(CCCNc2cc(=O)n(C)c(=O)n2C)CC1, which outcome is on record?
Its outcome is “inactive”.

With CCCCC1C(=O)N(c2ccccc2)N(c2ccccc2)C1=O as the compound, how does the outcome read?
Its outcome is “inactive”.
